# Results published in PubChem BioAssay (EPA / NIEHS).
# The source made the active and inactive calls. The calls were made as follows: active = hit-call score of the fitted dose curve at least 0.9, where 1 is the maximum; inactive = score below 0.9.
# What was measured:
# Conditions in all cases: mRNA level, 48 h; actives raise or lower the signal
# [1] = read-out: ABC Transporter (ABCC2), ABCC2 (gene 1244); experiment: LTEA_HepaRG_ABCC2: Life Technologies and Expression Analysis (LTEA) Assay for ABC Transporter (ABCC2) using HepaRG (AID 2283464)
# Outline: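 Gene expression of ABCC2 was determined by qRT-PCR in HepaRG cells exposed 48 h to chemicals (highest 100 uM, half-log dilutions). Activity was fitted in both directions relative to 0.5% DMSO vehicle.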
# [2] = read-out: Broad substrate specificity ATP-binding cassette transporter ABCG2 (Homo sapiens) (UniProt Q9UNQ0); experiment: LTEA_HepaRG_ABCG2: Life Technologies and Expression Analysis (LTEA) Assay for ABC Transporter (ABCG2) using HepaRG (AID 2283465)
# Outline: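 ABCG2 transcript was quantified by TaqMan qRT-PCR against three housekeeping genes in HepaRG cells. Cells were treated in duplicate for 48 h across an 8-point half-log series up to 100 uM, with 0.5% DMSO vehicle. Gain or loss versus DMSO was fit.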
# [3] = read-out: ATP-citrate lyase (ACLY), ACLY (gene 47); experiment: LTEA_HepaRG_ACLY: Life Technologies and Expression Analysis (LTEA) Assay for ATP-citrate lyase (ACLY) using HepaRG (AID 2283466)
# Outline: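 ACLY mRNA quantified by qRT-PCR on Fluidigm arrays against three housekeeping genes, after 48 h chemical treatment of HepaRG cells (top concentration 100 uM, half-log steps, 0.5% DMSO vehicle). Up- or down-regulation fitted relative to DMSO.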
# [4] = read-out: Peroxisomal acyl-coenzyme A oxidase 1 (ACOX1) gene, ACOX1 (gene 51); experiment: LTEA_HepaRG_ACOX1: Life Technologies and Expression Analysis (LTEA) Assay for Peroxisomal acyl-coenzyme A oxidase 1 (ACOX1) gene using HepaRG (AID 2283467)
# Outline: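 ACOX1 transcript levels were quantified by TaqMan qRT-PCR against three housekeeping genes after 48 h chemical exposure of differentiated human HepaRG cells. Exposure used eight half-log steps topping at 100 uM, 0.5% DMSO vehicle, in duplicate. Bidirectional curve fits were made relative to DMSO.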
# [5] = read-out: Alkaline Phosphatase, Placental (ALPP) gene, ALPP (gene 250); experiment: LTEA_HepaRG_ALPP: Life Technologies and Expression Analysis (LTEA) Assay for Alkaline Phosphatase, Placental (ALPP) gene using HepaRG (AID 2283468);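 as to AC50: differentiated human HepaRG liver cells in serum-free induction medium; ALPP transcript by TaqMan qRT-PCR normalized to ACTB GAPDH and POLR2A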
# Outline: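 Expression of ALPP was quantified by qRT-PCR against three housekeeping genes in human HepaRG cultures treated for 48 h with an eight-point concentration series up to 100 uM. Activity in either direction was fitted relative to 0.5% DMSO.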
# [6] = read-out: Bcl-2 (BAD) gene, BAD (gene 572); experiment: LTEA_HepaRG_BAD: Life Technologies and Expression Analysis (LTEA) Assay for Bcl-2 (BAD) gene using HepaRG (AID 2283469)
# Outline: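 Read-out: qRT-PCR of BAD mRNA, normalized to three housekeeping genes. Human HepaRG cultures got 48 h chemical exposure in 0.5% DMSO, duplicate eight-point half-log series topping at 100 uM. Gain or loss of signal fitted versus DMSO vehicle.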
# [7] = read-out: Bcl-2 (BAX) gene, BAX (gene 581); experiment: LTEA_HepaRG_BAX: Life Technologies and Expression Analysis (LTEA) Assay for Bcl-2 (BAX) gene using HepaRG (AID 2283470)
# Outline: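 Human HepaRG cells treated in duplicate for 48 h across eight concentrations (max 100 uM, 0.5% DMSO); BAX expression measured by qRT-PCR.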
# [8] = read-out: adenosine kinase (ADK) gene, ADK (gene 132); experiment: LTEA_HepaRG_ADK: Life Technologies and Expression Analysis (LTEA) Assay for adenosine kinase (ADK) gene using HepaRG (AID 2283471)
# Outline: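 Differentiated HepaRG cells dosed 48 h in serum-free induction medium, 0.5% DMSO vehicle, eight half-log concentrations from 100 uM, in duplicate. ADK mRNA by TaqMan qRT-PCR normalised to ACTB, GAPDH, POLR2A; bidirectional fit versus DMSO.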
# [9] = read-out: Alpha-fetoprotein (AFP) gene, AFP (gene 174); experiment: LTEA_HepaRG_AFP: Life Technologies and Expression Analysis (LTEA) Assay for Alpha-fetoprotein (AFP) gene using HepaRG (AID 2283472);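 as to AC50: AFP transcript by TaqMan qRT-PCR normalized to ACTB GAPDH and POLR2A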
# Outline: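 Measures AFP mRNA change in HepaRG after 48 h chemical exposure (8 half-log concentrations, highest 100 uM, 0.5% DMSO). Fold change relative to DMSO, fitted in both directions.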
# BCL2L11 (gene 10018) = experiment: LTEA_HepaRG_BCL2L11: Life Technologies and Expression Analysis (LTEA) Assay for Bcl-2 (BCL2L11) gene using HepaRG (AID 2283473)
# Outline: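 Cells were plated, cultured 48 h, switched to serum-free induction medium, then dosed in duplicate for 48 h at eight half-log concentrations up to 100 uM. Lysates underwent RNA isolation and TaqMan qRT-PCR; gain or loss versus DMSO was fitted.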
# Chain of Broad substrate specificity ATP-binding cassette transporter ABCG2 (Homo sapiens) (Q9UNQ0 whole entry, looked up): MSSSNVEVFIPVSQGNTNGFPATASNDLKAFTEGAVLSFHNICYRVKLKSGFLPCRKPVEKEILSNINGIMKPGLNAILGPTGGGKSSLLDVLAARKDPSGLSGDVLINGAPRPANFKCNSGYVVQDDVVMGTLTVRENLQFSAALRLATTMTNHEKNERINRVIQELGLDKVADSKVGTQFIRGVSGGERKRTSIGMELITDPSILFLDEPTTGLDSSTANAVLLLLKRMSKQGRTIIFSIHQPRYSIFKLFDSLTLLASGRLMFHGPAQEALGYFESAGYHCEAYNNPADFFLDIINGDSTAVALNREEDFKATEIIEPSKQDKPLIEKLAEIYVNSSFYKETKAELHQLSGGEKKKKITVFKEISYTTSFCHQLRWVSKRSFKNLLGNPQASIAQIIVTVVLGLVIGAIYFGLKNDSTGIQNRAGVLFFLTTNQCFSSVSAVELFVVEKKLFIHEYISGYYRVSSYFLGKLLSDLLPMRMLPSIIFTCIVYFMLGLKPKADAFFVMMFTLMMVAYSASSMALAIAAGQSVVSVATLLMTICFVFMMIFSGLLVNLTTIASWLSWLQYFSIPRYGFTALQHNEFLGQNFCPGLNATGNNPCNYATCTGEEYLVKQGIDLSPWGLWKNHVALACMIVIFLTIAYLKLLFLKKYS
smiles,measurement,setting,value
COCc1nnc(-c2ccc[n+]([O-])c2)n1-c1c(Cl)c(Cl)cc2[nH]c(=O)c(=O)[nH]c12,outcome,[1],inactive
same,outcome,[2],inactive
same,outcome,[3],inactive
same,outcome,[4],inactive
same,outcome,[5],inactive
same,outcome,[6],inactive
same,outcome,[7],inactive
same,outcome,[8],inactive
same,outcome,[9],inactive
O=S1(=O)CCCO1,outcome,[1],inactive
same,outcome,[2],inactive
same,outcome,[3],inactive
same,outcome,[4],inactive
same,outcome,[5],inactive
same,outcome,[7],inactive
same,outcome,[8],inactive
same,outcome,[9],inactive
OCC(CO)(CO)CO,outcome,[1],inactive
same,outcome,[2],inactive
same,outcome,[3],inactive
same,outcome,[4],inactive
same,outcome,[5],inactive
same,outcome,[7],inactive
same,outcome,[8],inactive
same,outcome,[9],inactive
same,outcome,BCL2L11 (gene 10018),inactive
O=S(=O)(O)c1ccc(N=Nc2c(O)ccc3cc(S(=O)(=O)O)ccc23)cc1,outcome,[1],inactive
same,outcome,[2],inactive
same,outcome,[3],inactive
same,outcome,[4],inactive
same,outcome,[5],inactive
same,outcome,[7],inactive
same,outcome,[8],inactive
same,outcome,[9],inactive
CCCCCOC(C)=O,outcome,[1],inactive
same,outcome,[2],inactive
same,outcome,[3],inactive
same,outcome,[4],inactive
same,outcome,[5],inactive
same,outcome,[7],inactive
same,outcome,[8],inactive
same,outcome,[9],inactive
CC(C)CCCCCCOC(=O)C1CCCCC1C(=O)OCCCCCCC(C)C (configuration not stated),outcome,[1],inactive
same,outcome,[2],inactive
same,outcome,[3],inactive
same,outcome,[4],inactive
same,AC50,[5],0.00316 µM (active)
same,outcome,[7],inactive
same,AC50,[8],0.00316 µM (active)
same,outcome,[9],inactive
same,outcome,BCL2L11 (gene 10018),inactive
CCCCCCCCCCCCCCCCOS(=O)(=O)O,outcome,[1],inactive
same,outcome,[2],inactive
same,outcome,[3],inactive
same,outcome,[4],inactive
same,outcome,[5],inactive
same,outcome,[7],inactive
same,outcome,[8],inactive
same,AC50,[9],41.2 µM (active)
OC[C@H]1O[C@@H]2O[C@H]3[C@H](O)[C@@H](O)[C@@H](O[C@H]4[C@H](O)[C@@H](O)[C@@H](O[C@H]5[C@H](O)[C@@H](O)[C@@H](O[C@H]6[C@H](O)[C@@H](O)[C@@H](O[C@H]7[C@H](O)[C@@H](O)[C@@H](O[C@H]1[C@H](O)[C@H]2O)O[C@@H]7CO)O[C@@H]6CO)O[C@@H]5CO)O[C@@H]4CO)O[C@@H]3CO,outcome,[1],inactive
same,outcome,[2],inactive
same,outcome,[3],inactive
same,outcome,[4],inactive
same,outcome,[5],inactive
same,outcome,[7],inactive
same,outcome,[8],inactive
same,outcome,[9],inactive
OC(Cn1cncn1)(Cn1cncn1)c1ccc(F)cc1F,outcome,[1],inactive
same,outcome,[2],inactive
same,outcome,[3],inactive
same,outcome,[4],inactive
same,outcome,[5],inactive
same,outcome,[7],inactive
same,outcome,[8],inactive
same,outcome,[9],inactive
same,outcome,BCL2L11 (gene 10018),inactive
c1ccc2c(c1)-c1cccc3c1c-2cc1ccccc13,AC50,[1],13.8 µM (active)
same,outcome,[2],inactive
same,AC50,[3],3.88 µM (active)
same,AC50,[4],15.9 µM (active)
same,outcome,[5],inactive
same,outcome,[7],inactive
same,AC50,[8],12.3 µM (active)
same,AC50,[9],17.2 µM (active)
NC(=O)N(O)[C@@H]1COc2cc(OCc3ccccc3)ccc21,outcome,[1],inactive
same,outcome,[2],inactive
same,outcome,[3],inactive
same,outcome,[4],inactive
same,outcome,[5],inactive
same,outcome,[7],inactive
same,outcome,[8],inactive
same,outcome,[9],inactive
same,outcome,BCL2L11 (gene 10018),inactive
CCCOc1ccc(S(=O)(=O)N2CCN(CC)CC2)cc1-c1nc2c(CC)n(Cc3ccccn3)nc2c(=O)[nH]1,AC50,[1],5.49 µM (active)
same,outcome,[2],inactive
same,AC50,[3],80.2 µM (active)
same,outcome,[4],inactive
same,AC50,[5],50 µM (active)
same,outcome,[7],inactive
same,outcome,[8],inactive
same,AC50,[9],26.9 µM (active)
OCCOCCOCCO,outcome,[1],inactive
same,outcome,[2],inactive
same,outcome,[3],inactive
same,outcome,[4],inactive
same,outcome,[5],inactive
same,outcome,[7],inactive
same,outcome,[8],inactive
same,outcome,[9],inactive
CCn1nc(C)c2c1C(=O)NCC(c1ccc(O)cc1)=N2,outcome,[1],inactive
same,outcome,[2],inactive
same,outcome,[3],inactive
same,outcome,[4],inactive
same,outcome,[5],inactive
same,outcome,[7],inactive
same,outcome,[8],inactive
same,outcome,[9],inactive
same,outcome,BCL2L11 (gene 10018),inactive
CNC(C)=O,outcome,[1],inactive
same,outcome,[2],inactive
same,outcome,[3],inactive
same,outcome,[4],inactive
same,outcome,[5],inactive
same,outcome,[7],inactive
same,outcome,[8],inactive
same,outcome,[9],inactive
same,outcome,BCL2L11 (gene 10018),inactive
Cc1nccn1-c1ccc(Sc2cccc(C3(C(N)=O)CCOCC3)c2)cc1,AC50,[1],19.9 µM (active)
same,AC50,[2],31.2 µM (active)
same,outcome,[3],inactive
same,AC50,[4],12.2 µM (active)
same,AC50,[5],5.09 µM (active)
same,outcome,[7],inactive
same,AC50,[8],13.1 µM (active)
same,AC50,[9],13.4 µM (active)
CCc1cccc(CC)c1N,outcome,[1],inactive
same,outcome,[2],inactive
same,outcome,[3],inactive
same,outcome,[4],inactive
same,outcome,[5],inactive
same,outcome,[7],inactive
same,outcome,[8],inactive
same,outcome,[9],inactive
same,outcome,BCL2L11 (gene 10018),inactive
NNC(=O)c1ccncc1,outcome,[1],inactive
same,outcome,[2],inactive
same,outcome,[3],inactive
same,outcome,[4],inactive
same,outcome,[5],inactive
same,outcome,[7],inactive
same,outcome,[8],inactive
same,outcome,[9],inactive
